Source: publication PMC7862700, “An all-to-all approach to the identification of sequence-specific readers for epigenetic DNA modifications on cytosine”

Legend:
Assay in all cases: DAPPL (digital affinity profiling via proximity ligation, sequencing); 10 mM Tris-HCl pH 7.5, 50 mM NaCl, 1 mM DTT, 4% glycerol, room temperature, 30 min; GST-TFs on glutathione beads, 16-mer random dsDNA library, 0.1% formaldehyde crosslink after washing; high values mean tight binding
Conditions in all cases: protein: recombinant; tags: N-terminal GST; dsDNA, one strand shown
[1] = molecular target: T1, ELK1 (Homo sapiens, UniProt P19419 1-428)
T1 sequence: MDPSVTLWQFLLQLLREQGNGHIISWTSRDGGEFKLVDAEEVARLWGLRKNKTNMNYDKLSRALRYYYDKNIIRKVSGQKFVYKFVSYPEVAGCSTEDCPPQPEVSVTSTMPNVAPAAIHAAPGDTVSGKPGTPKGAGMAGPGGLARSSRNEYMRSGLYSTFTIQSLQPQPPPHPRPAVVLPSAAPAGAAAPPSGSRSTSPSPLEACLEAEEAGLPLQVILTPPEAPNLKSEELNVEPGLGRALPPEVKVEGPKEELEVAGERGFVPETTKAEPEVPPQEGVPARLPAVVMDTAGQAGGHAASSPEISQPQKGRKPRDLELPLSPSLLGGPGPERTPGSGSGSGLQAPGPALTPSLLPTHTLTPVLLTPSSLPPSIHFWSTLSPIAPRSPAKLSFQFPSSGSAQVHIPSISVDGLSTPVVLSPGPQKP
Summary of the method: (§1)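 GST fusions of human transcription factors were expressed in yeast and captured with glutathione beads. Once given DNA barcodes and pooled alongside a tag-only sample, they were incubated for 30 min at room temperature with 200 nmole of a random double-stranded 16-mer DNA library in Tris/NaCl/DTT/glycerol buffer, then washed, crosslinked (0.1% formaldehyde), proximity-ligated, PCR-amplified and sequenced on an Illumina NextSeq500. The binding signal of each hexamer is its read frequency for a factor divided by its frequency for the tag-only sample.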

[2] = molecular target: T2, GABPA (Homo sapiens, UniProt Q06546 1-454)
T2 sequence: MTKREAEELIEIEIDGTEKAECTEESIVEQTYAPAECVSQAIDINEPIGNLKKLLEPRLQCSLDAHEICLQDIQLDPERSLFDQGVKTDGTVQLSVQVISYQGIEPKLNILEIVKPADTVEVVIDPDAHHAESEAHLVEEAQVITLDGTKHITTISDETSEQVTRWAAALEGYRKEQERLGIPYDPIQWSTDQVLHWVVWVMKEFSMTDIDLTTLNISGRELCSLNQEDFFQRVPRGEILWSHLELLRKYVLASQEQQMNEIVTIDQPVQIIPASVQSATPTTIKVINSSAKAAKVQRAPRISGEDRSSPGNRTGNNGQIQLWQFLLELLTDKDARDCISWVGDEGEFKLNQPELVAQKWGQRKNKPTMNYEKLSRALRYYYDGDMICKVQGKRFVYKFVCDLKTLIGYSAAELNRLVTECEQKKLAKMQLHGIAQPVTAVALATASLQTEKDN
Summary of the method: as §1

[3] = molecular target: T3, ERG (Homo sapiens, UniProt P11308 1-479)
T3 sequence: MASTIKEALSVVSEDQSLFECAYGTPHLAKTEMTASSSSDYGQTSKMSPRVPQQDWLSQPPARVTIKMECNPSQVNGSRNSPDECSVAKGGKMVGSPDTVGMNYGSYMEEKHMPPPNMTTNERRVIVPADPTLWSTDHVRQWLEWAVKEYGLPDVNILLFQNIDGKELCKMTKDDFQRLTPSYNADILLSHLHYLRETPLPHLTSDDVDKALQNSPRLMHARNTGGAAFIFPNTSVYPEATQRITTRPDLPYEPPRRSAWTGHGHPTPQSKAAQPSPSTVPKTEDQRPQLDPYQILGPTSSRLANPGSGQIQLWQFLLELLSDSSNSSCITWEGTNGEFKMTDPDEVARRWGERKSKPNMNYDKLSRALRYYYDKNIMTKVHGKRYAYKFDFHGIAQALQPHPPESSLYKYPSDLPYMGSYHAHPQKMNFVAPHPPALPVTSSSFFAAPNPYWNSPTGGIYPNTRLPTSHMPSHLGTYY
Summary of the method: as §1

[4] = molecular target: ELF1 (Homo sapiens, UniProt P32519 1-619)
Sequence of ELF1 (P32519 whole entry): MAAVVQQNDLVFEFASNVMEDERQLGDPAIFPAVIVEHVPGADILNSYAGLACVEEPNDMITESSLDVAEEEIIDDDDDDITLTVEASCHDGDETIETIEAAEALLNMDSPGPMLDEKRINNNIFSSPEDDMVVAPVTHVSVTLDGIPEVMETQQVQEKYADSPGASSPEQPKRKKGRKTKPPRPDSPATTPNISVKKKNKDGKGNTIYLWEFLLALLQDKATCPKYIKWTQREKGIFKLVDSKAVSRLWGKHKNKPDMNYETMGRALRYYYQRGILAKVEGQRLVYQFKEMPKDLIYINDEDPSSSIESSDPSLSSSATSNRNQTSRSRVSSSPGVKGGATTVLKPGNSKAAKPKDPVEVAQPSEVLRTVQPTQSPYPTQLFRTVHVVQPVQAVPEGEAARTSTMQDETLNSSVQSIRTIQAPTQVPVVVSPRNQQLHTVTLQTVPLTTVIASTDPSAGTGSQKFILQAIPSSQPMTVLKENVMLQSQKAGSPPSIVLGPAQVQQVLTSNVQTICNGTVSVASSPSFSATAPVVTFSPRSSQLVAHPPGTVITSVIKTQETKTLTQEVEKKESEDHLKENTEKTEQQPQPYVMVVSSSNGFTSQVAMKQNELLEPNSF
Summary of the method: as §1

[5] = molecular target: T4, EHF (Homo sapiens, UniProt Q9NZC4 1-300)
T4 sequence: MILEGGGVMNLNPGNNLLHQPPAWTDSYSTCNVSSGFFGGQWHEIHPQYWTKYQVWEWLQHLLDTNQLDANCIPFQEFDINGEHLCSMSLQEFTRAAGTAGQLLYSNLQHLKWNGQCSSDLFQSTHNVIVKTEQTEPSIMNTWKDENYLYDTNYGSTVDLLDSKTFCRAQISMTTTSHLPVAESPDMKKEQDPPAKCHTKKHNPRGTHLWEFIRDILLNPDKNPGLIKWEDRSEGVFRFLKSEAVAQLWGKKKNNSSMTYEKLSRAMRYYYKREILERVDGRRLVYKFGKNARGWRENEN
Summary of the method: as §1

[6] = molecular target: SPIB (Homo sapiens, UniProt Q01892 1-262)
Sequence of SPIB (Q01892 whole entry): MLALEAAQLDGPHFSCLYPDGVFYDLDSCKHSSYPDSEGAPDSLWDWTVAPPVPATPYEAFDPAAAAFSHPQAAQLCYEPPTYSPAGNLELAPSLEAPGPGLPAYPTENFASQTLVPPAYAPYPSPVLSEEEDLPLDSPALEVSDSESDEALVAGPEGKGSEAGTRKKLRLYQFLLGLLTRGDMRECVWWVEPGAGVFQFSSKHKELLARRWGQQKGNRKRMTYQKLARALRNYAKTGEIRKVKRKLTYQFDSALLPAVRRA
Summary of the method: as §1

[7] = molecular target: T5, ELK3 (Homo sapiens, UniProt P41970 1-407)
T5 sequence: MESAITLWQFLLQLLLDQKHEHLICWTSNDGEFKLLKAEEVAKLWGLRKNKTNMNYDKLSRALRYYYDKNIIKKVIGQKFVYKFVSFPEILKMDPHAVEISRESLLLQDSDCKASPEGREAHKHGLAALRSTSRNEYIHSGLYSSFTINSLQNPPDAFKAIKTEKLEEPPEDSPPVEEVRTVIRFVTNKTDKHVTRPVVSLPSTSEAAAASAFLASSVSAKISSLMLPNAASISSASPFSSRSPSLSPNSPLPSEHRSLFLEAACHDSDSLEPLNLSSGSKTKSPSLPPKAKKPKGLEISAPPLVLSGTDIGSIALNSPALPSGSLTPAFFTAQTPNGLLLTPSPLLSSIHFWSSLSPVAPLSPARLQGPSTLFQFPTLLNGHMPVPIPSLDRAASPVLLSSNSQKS
Summary of the method: as §1

[8] = molecular target: ETV5 (Homo sapiens, UniProt P41161 1-510)
Sequence of ETV5 (P41161 whole entry): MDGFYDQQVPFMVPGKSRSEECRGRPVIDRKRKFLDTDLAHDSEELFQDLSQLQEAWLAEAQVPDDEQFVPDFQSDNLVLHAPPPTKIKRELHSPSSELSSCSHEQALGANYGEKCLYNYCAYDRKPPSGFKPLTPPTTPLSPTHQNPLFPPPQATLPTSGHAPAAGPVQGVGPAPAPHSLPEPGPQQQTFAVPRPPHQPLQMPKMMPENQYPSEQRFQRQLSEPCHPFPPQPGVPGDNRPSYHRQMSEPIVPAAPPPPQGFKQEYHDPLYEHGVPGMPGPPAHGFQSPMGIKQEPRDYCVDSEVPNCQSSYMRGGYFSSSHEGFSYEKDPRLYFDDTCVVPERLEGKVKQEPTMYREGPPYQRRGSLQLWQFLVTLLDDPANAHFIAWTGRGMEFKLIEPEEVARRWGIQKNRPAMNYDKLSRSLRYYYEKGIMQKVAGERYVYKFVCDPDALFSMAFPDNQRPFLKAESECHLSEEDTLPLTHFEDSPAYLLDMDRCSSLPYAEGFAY
Summary of the method: as §1

[9] = molecular target: T6, SPIC (Homo sapiens, UniProt Q8N5J4 1-248)
T6 sequence: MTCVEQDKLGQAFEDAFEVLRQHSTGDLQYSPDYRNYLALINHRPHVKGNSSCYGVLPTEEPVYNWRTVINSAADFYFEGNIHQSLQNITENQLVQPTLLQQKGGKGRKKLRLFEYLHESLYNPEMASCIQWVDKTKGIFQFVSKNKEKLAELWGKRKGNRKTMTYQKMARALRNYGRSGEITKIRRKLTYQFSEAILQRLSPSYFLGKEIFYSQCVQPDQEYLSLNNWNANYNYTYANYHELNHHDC
Summary of the method: as §1

[10] = molecular target: ELF4 (Homo sapiens, UniProt Q99607 1-663)
Sequence of ELF4 (Q99607 whole entry): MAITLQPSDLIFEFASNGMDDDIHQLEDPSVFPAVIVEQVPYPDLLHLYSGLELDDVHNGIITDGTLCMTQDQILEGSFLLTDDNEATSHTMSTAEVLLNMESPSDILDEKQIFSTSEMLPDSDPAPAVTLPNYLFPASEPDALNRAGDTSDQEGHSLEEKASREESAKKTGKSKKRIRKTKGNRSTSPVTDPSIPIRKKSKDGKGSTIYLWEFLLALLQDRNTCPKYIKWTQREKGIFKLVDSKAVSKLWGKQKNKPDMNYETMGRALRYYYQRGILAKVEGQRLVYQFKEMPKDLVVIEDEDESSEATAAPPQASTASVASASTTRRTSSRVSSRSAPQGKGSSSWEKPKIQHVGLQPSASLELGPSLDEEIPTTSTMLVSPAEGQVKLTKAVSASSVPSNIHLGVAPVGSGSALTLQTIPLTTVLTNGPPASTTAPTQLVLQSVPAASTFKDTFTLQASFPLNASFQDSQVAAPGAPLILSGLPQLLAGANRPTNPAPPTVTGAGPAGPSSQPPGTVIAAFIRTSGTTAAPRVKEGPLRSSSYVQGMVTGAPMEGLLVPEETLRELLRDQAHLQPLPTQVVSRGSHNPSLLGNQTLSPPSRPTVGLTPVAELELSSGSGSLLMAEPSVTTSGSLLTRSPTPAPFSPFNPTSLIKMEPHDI
Summary of the method: as §1

[11] = molecular target: T7, ELF3 (Homo sapiens, UniProt P78545 1-371)
T7 sequence: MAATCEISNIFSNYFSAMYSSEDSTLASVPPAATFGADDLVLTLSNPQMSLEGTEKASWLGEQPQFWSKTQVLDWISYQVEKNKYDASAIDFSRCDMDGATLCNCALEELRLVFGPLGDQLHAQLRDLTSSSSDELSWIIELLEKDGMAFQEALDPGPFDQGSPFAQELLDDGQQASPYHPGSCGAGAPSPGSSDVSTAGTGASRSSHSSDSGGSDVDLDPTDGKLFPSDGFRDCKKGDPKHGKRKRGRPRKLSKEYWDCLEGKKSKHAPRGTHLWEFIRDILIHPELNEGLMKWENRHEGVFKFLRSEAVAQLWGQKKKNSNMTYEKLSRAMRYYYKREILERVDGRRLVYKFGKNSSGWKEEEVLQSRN
Summary of the method: as §1

[12] = molecular target: ETV1 (Homo sapiens, UniProt P50549 1-477)
Sequence of ETV1 (P50549 whole entry): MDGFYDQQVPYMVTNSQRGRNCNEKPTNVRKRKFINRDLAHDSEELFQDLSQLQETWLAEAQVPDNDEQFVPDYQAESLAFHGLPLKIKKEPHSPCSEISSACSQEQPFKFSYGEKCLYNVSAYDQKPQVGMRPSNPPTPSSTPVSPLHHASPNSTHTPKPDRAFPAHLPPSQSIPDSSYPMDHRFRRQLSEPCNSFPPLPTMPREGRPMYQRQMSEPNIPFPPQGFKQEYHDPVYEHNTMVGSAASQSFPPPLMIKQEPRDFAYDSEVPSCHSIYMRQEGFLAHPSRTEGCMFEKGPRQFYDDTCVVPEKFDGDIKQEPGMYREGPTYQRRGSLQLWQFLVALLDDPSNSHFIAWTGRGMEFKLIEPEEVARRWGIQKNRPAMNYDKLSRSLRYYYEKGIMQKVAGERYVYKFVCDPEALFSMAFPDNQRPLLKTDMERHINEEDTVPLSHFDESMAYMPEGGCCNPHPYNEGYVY
Summary of the method: as §1

[13] = molecular target: T8, ERF (Homo sapiens, UniProt P50548 1-548)
T8 sequence: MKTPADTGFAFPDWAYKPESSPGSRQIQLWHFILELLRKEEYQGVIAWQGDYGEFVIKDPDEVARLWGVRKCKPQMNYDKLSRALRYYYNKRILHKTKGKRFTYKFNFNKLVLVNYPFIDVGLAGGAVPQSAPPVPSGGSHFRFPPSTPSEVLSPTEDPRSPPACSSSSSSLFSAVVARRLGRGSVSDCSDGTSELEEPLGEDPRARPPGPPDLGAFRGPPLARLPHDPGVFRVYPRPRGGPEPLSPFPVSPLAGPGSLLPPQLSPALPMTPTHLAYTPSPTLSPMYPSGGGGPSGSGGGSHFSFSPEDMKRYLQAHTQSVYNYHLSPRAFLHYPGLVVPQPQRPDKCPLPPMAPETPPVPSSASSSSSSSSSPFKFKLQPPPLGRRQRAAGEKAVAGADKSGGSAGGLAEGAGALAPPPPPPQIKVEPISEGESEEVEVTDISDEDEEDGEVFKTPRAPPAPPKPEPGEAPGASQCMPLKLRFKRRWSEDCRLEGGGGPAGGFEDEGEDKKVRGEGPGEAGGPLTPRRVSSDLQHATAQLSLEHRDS
Summary of the method: as §1

[14] = molecular target: T9, ETV3L (Homo sapiens, UniProt Q6ZN32 1-361)
T9 sequence: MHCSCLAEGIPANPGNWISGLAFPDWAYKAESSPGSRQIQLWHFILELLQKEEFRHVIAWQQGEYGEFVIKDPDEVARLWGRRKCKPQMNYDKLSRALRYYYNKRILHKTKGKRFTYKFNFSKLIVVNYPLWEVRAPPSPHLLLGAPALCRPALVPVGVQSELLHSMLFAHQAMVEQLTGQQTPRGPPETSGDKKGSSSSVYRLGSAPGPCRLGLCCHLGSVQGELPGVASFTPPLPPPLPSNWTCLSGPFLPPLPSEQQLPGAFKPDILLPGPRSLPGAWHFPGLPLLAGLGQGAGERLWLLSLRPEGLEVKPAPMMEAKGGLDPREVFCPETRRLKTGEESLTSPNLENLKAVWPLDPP
Summary of the method: as §1

[15] = molecular target: T10, ETS2 (Homo sapiens, UniProt P15036 1-469)
T10 sequence: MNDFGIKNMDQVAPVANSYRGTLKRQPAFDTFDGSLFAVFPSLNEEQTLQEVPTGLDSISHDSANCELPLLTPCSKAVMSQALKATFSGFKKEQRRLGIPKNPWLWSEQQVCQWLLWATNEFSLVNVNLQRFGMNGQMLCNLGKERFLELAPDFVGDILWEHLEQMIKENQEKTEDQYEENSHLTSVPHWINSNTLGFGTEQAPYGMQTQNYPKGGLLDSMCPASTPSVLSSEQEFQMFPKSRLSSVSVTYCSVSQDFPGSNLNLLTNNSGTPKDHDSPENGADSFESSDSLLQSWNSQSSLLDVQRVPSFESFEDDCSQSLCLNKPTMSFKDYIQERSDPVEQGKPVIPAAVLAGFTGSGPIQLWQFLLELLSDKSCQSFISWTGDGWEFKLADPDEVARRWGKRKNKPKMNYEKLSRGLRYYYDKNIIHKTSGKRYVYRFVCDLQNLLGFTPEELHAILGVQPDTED
Summary of the method: as §1

[16] = molecular target: T11, SPDEF (Homo sapiens, UniProt O95238 1-335)
T11 sequence: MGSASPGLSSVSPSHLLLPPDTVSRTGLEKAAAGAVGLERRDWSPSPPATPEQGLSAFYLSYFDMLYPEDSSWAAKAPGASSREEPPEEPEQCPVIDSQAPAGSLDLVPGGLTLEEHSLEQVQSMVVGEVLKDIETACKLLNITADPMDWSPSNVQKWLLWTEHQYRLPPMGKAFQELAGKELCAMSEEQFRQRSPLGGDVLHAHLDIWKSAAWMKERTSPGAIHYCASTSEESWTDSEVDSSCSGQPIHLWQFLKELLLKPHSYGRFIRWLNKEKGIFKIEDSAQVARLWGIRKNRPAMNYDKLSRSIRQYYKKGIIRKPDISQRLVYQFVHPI
Summary of the method: as §1

[17] = molecular target: T12, ETV7 (Homo sapiens, UniProt Q9Y603 1-341)
T12 sequence: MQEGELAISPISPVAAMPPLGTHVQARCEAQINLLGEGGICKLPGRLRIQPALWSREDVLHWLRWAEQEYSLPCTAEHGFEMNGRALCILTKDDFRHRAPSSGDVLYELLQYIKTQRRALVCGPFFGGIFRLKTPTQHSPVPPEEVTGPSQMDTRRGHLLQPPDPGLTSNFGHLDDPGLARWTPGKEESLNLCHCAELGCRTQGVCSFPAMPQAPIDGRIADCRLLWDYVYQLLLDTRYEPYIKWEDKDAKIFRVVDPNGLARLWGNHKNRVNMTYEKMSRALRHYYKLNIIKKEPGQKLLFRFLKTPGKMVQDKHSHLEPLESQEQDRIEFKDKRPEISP
Summary of the method: as §1

[18] = molecular target: T13, ETV3 (Homo sapiens, UniProt P41162-2 1-143)
T13 sequence: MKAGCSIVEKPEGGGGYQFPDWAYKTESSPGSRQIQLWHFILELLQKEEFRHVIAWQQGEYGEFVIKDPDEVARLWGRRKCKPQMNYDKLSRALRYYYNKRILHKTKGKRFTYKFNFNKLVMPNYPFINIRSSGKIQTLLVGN
Summary of the method: as §1

[19] = molecular target: ETV6 (Homo sapiens, UniProt P41212 1-452)
Sequence of ETV6 (P41212 whole entry): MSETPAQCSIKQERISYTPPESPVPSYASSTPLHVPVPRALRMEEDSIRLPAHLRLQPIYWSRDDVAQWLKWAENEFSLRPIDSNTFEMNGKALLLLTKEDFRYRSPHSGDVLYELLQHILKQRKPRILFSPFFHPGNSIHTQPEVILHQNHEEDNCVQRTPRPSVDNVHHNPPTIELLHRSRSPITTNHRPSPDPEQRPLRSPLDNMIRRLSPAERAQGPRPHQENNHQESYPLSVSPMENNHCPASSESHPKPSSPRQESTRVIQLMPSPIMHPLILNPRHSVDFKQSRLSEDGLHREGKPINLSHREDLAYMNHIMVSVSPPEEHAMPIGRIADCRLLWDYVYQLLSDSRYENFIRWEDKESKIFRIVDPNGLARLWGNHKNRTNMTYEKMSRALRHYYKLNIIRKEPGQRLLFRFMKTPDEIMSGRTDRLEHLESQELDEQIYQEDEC
Summary of the method: as §1

Sequence: AGTGCA
- binding signal [1]: 1.1 fold enrichment (6-mer frequency, TF over GST control)
- binding signal [2]: 1.1 fold enrichment (6-mer frequency, TF over GST control)
- binding signal [3]: 1.07 fold enrichment (6-mer frequency, TF over GST control)
- binding signal [4]: 1.07 fold enrichment (6-mer frequency, TF over GST control)
- binding signal [5]: 1.09 fold enrichment (6-mer frequency, TF over GST control)
- binding signal [6]: 1.08 fold enrichment (6-mer frequency, TF over GST control)
- binding signal [7]: 1.13 fold enrichment (6-mer frequency, TF over GST control)
- binding signal [8]: 1.14 fold enrichment (6-mer frequency, TF over GST control)
- binding signal [9]: 1.21 fold enrichment (6-mer frequency, TF over GST control)
- binding signal [10]: 1.03 fold enrichment (6-mer frequency, TF over GST control)
- binding signal [11]: 1.16 fold enrichment (6-mer frequency, TF over GST control)
- binding signal [12]: 1.11 fold enrichment (6-mer frequency, TF over GST control)
- binding signal [13]: 1.12 fold enrichment (6-mer frequency, TF over GST control)
- binding signal [14]: 1.03 fold enrichment (6-mer frequency, TF over GST control)
- binding signal [15]: 1.08 fold enrichment (6-mer frequency, TF over GST control)
- binding signal [16]: 1.07 fold enrichment (6-mer frequency, TF over GST control)
- binding signal [17]: 1.18 fold enrichment (6-mer frequency, TF over GST control)
- binding signal [18]: 1.05 fold enrichment (6-mer frequency, TF over GST control)
- binding signal [19]: 1.16 fold enrichment (6-mer frequency, TF over GST control)
